Source: PubChem BioAssay (National Center for Advancing Translational Sciences (NCATS))
Vif-APOBEC3F blk: qHTS for Inhibitors of Vif-A3F Interactions: qHTS | HeLa A3F-eYFP + Vif (tagged APOBEC3F with the HIV-1 protein that degrades it), YFP fluorescence increase | Potency, µM (top dose mostly 46.1 µM), for the others: top-dose activity, negative = active | 0.2% of 390,000 active | AID 602313, 2012; further: potency means the concentration at half of the fitted maximal effect; % of control where 0% means no effect; nearly all actives have a fitted effect of over 65% in size
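HeLa cells stably expressing A3F-eYFP plus Vif, plated and incubated overnight at 37 deg C, then exposed to compounds overnight at 37 deg C. Blocked degradation read as raised yellow fluorescence (Ex 488/Em 500-530).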
SW480 rereplic: A quantitative high throughput screen for small molecules that induce DNA re-replication in SW480 colon adenocarcinoma cells | SW480 DNA re-replication, Hoechst DNA content imaging, 48 h | Potency, µM (titrated, usually from 46.1 µM), for the others: top-dose re-replication activation, usual class: activators | 1.8% of 340,000 active | AID 624297, 2012; further: potency means the concentration at half of the fitted maximal effect; % of control where 0% means no effect; nearly all actives have a fitted effect of over 55% in size
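Image-based read-out: total Hoechst fluorescence of nuclei (405 nm excitation, 500-530 nm emission), with hits raising the fraction of high-intensity nuclei. SW480 colon cells incubated 48 hr with compounds at 37 C.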
MCF10A rerep: A quantitative high throughput screen for small molecules that induce DNA re-replication in MCF 10a normal breast cells | MCF 10A DNA re-replication, Hoechst nuclear intensity, 48 h | Potency, µM (doses to about 46.1 µM), for the others: at the top dose activity, positive = re-replication, actives largely listed as activators | 2.9% of 350,000 active; further: potency means the concentration at half of the fitted maximal effect; % of control where 0% means no effect; nearly all actives have a fitted effect of over 50% in size
Vif-A3G inh: qHTS for Inhibitors of Vif-A3G Interactions: qHTS; Potency, µM (highest dose often 46.1 µM), for inactives: at the top dose activity, negative = active, actives largely listed as inhibitors; DNA dC->dU-editing enzyme APOBEC-3G (Homo sapiens), Q9HC16; 0.076% of 410,000 active; HeLa A3G-eYFP + Vif (tagged APOBEC3G with the HIV-1 protein that degrades it), YFP fluorescence, overnight; further: potency means the concentration at half of the fitted maximal effect; on the % scale 0 is the no-effect control and ±100 the full control effect; nearly all actives have a fitted effect of over 60% in size
Target sequence (Q9HC16 whole entry, looked up): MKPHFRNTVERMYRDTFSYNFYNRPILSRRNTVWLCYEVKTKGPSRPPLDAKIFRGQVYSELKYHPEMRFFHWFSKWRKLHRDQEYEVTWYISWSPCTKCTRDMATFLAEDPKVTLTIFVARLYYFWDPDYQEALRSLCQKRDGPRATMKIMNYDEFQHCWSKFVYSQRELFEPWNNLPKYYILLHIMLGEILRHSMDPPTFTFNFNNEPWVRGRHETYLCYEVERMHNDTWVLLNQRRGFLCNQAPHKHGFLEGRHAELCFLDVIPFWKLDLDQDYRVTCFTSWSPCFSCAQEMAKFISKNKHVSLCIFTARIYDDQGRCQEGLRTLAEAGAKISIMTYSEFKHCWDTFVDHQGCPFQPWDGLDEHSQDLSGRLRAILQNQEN
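HeLa cells stably expressing Vif and C-terminally eYFP-tagged A3G, seeded overnight at 37 deg C, then exposed to compound by pintool overnight at 37 deg C. Rise in yellow fluorescence (Ex 488/Em 500-530, Acumen) marks blocked Vif-driven A3G degradation.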
IL-1B inflam inh: qHTS for Inhibitors of Inflammasome Signaling: IL-1-beta AlphaLISA Primary Screen | 4.7% of 360,000 active | activity change, % at 57.5 µM | THP-1 LPS/ATP IL-1B secretion, AlphaLISA, 16 h; hits give low values; in the data active means activity change below about -50%; inconclusive means mostly about -30% to -49%; further: on the % scale 0 is the no-effect control and ±100 the full control effect
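THP-1 cells pretreated 1 hr with compounds (up to 57.5 uM final), then stimulated with LPS (250 ng/mL final) plus ATP (1.25 mM final); secreted IL-1B measured by AlphaLISA after 16 hr, decreased signal indicating inhibition.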
Giardia kill: Small Molecules that selectively kill Giardia lamblia: qHTS; Giardia lamblia trophozoite viability; activity change, % at 7.66 µM, hits read low; 0.15% of 340,000 active; AID 540267, 2011; in the data active means activity change below about -80%; inconclusive means between about -30% and that limit;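 further: parasites exposed to compound for two days anaerobically before the ATP read; on the % scale 0 is the no-effect control and ±100 the full control effect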
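Trophozoite viability was measured as ATP-dependent luminescence, read 15-30 min after reagent addition. Before that, parasites at 100 cells/well were exposed to compounds for 48 h, anaerobically, at 37 deg C.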
* = called active by the depositor; ? = inconclusive; nt = no result shown. Only some compounds are listed: those with a hit (about 6.9% of all), similar ones and a draw of the others. Unless noted, the call rests on the fitted dose curve; in most records, active means well fitted curve in the direction sought with a large enough effect; inconclusive means small, poorly fitted or top-dose-only effect, or another doubt; inactive means no such curve, though single readings can be large; an effect the other way counts as inactive or inconclusive.

SMILES | Vif-APOBEC3F blk | SW480 rereplic | MCF10A rerep | Vif-A3G inh | IL-1B inflam inh | Giardia kill
O=C(CSc1nc2ccccc2o1)Nc1cc(C(F)(F)F)ccc1N1CCOCC1 | nt | -3% | 3% | 2% | -50* | -19
CCOc1ccc(Br)cc1C1C(C(=O)Nc2ccccc2OC)=C(C)Nc2nnnn21 (centres undefined) | 1% | nt | nt | -6% | nt | nt
COc1ccccc1NC(=O)Cn1c(=O)n(-c2ccc(C)cc2)c(=O)c2ccc(C(=O)NCc3ccco3)cc21 | 0% | nt | nt | 0% | nt | nt
CCn1c2ccccc2c2nc3cc(C(=O)O)ccc3nc21 | -9% | -20% | ? | -16% | -56* | 2
COc1cccc2c1Oc1ncccc1N(C(=O)CCC(=O)NC(C)C)C2 | -8% | nt | nt | -7% | nt | nt
CCN(CC)C(=O)C1=C(C)N(CCC2=CCCCC2)C(=O)C(CC(=O)NCc2cccc3ccccc23)C1 (centres undefined) | 0% | nt | nt | -16% | -57* | nt
CSc1ncccc1C(=O)Nc1nc(C(C)(C)C)cs1 | 10% | ? | 2% | -18% | -18 | -2
CCOc1nc(NC(=O)NS(=O)(=O)Oc2cccc(F)c2)nc(-c2ccccc2)n1 | 5% | nt | nt | -1% | nt | nt
O=C1OCCN1C(=O)[C@H]1[C@H](c2ccc(Cl)cc2)C(c2ccccc2)=NN1c1ccc(Br)cc1 | 2% | 23µM* | ? | -2% | -28 | -15
CC(C)CCN(Cc1ccco1)C(=O)c1cc2c(s1)-c1ccccc1OC2 | 3% | nt | nt | -2% | nt | nt
N#Cc1ccc(COC(=O)c2cnc(Cl)c(Cl)c2)cc1 | -6% | -7% | -7% | -4% | -88* | 23
O=C(O)COc1ccccc1C=NNc1ccc([N+](=O)[O-])cc1S(=O)(=O)Nc1ccc(Cl)cc1 | -13% | -3% | 2.1µM* | 2% | 7 | 6
CC(=O)c1ccc(NC(=O)CSc2nc(N3CCOCC3)nc(N3CCOCC3)n2)cc1 | -2% | -5% | 5% | 3% | -7 | 7
CC(C)(C)OC(=O)N1CCC(c2c(C(=O)NCCc3ccccc3)cnn2-c2ccc(F)cc2)CC1 | 3% | nt | nt | 0% | nt | nt
CC1=NN(c2ccc(C)c(C)c2)C(=O)/C1=C\C=C\c1ccc([N+](=O)[O-])o1 | -13% | -16% | 0% | ? | -70* | -17
Cc1c(CNC2CCC(C)CC2)c(C(=O)O)c(C)n1Cc1ccc(Cl)cc1 (centres undefined) | -5% | nt | nt | -3% | nt | nt
C/C(=N\Nc1nccnc1Cl)c1ccc(Cl)c(Cl)c1 | 25µM* | 0% | 7% | 0% | 4 | -1
CCOC(=O)C1=C(C)OC(=Cc2ccccc2)C1=O | -11% | nt | nt | 3% | 32 | nt
COc1ccc(NS(=O)(=O)c2cc(C)ccc2NC(=O)c2cc(C)oc2C)cc1 | -2% | 0.73µM* | 0.65µM* | -49% | 55 | -17
Cc1nc(N)sc1C(=O)N/N=C/c1c[nH]c2ccccc12 | -4% | -12% | 20% | -1% | -55* | 9
O=C(O)COc1ccc2c(c1)O/C(=C\c1cccs1)C2=O | 6% | 16µM* | ? | 2% | -4 | 6
Cc1cccc(CN2CCN(C(c3ccccc3)c3ccc(Cl)cc3)CC2)c1 (centres undefined) | -6% | 7% | 23µM* | -3% | 20 | -3
COc1ccccc1CCNCc1ccc(OC)c(OCc2ccccc2)c1 | -14% | ? | 2% | 2% | -99* | -2
Cc1ccc(NC(=O)CN(C)C(=O)c2cc(-c3cccs3)nn2-c2ccccc2)cc1 | 6% | -25% | ? | -18% | -52* | -13
Cc1ccc(C(C)(C)C)cc1S(=O)(=O)N1CC(=O)Nc2ccccc21 | 15% | 26% | 16% | 4% | -100* | -10
SMILES | Vif-APOBEC3F blk | SW480 rereplic | MCF10A rerep | Vif-A3G inh | IL-1B inflam inh | Giardia kill
CC1(C)CC(=O)C=C(C#CC2(O)CCCCC2)C1 | -7% | nt | nt | ? | -108* | nt
O=[N+]([O-])c1ccc(N/N=C/c2c[nH]c3ccccc23)cc1 | 13µM* | ? | ? | 7.9µM* | -90* | 8
COC(=O)c1c(NC(=O)CCl)sc(C(=O)N2CCOCC2)c1C | 4% | ? | ? | -4% | -98* | 18
COCCCNC(=O)/C(C#N)=C/c1c(N2CCN(c3ccccc3)CC2)nc2c(C)cccn2c1=O | -15% | -12% | -3% | -9% | -7 | 15
CCCCN(CCCC)c1ncnc2c1cnn2-c1cccc(C)c1 | -6% | nt | nt | -1% | nt | nt
COc1cc(/C=N/Nc2ncnc3sc4c(c23)CCC4)ccc1O | ? | 23µM* | ? | -20% | -27 | 6
CCN1CCN(C(=O)c2ccc3c(=O)n(CCc4ccccc4)c(=O)[nH]c3c2)CC1 | -7% | 29µM* | ? | -1% | 21 | 7
OC(Cc1ccc2ccccc2n1)c1ccccc1 (centres undefined) | nt | nt | nt | -2% | nt | nt
NS(=O)(=O)c1ccc(-c2ccc(/C=C3\C(=O)Nc4cc(Cl)ccc43)o2)cc1 | -6% | ? | ? | 4% | 0 | 4
CC(C)CCN(Cc1ccco1)C(=O)Cn1ncc2c([nH]c3ccccc32)c1=O | -16% | nt | nt | -3% | nt | nt
COc1cccc(/C=N\NC(=O)c2ccc(Cn3cc(Br)c([N+](=O)[O-])n3)o2)c1O | 0% | 0.73µM* | ? | -22% | 167 | -2
CCS(=O)(=O)c1ncc(Cl)c(C(=O)Nc2ccc(C)cc2)n1 | 21% | 3.7µM* | 5.8µM* | -29% | -99* | -28
CC(=O)N=c1c(C#N)cc2c(=O)n3ccccc3nc2n1CCCOC(C)C | 0% | 16µM* | ? | 1% | ? | 16
Cc1nc(N2CCN(c3ccccn3)CC2)c2c(C)c(C(=O)Nc3ccc(Cl)cc3)sc2n1 | -6% | -7% | -8% | 1% | -58* | -5
CCCOc1ccc(NC(=O)CC2C(=O)N(c3ccc(C)cc3)C(=O)N2C(C)C)cc1 (centres undefined) | -4% | nt | nt | -3% | nt | nt
